Screening results deposited in PubChem by National Center for Advancing Translational Sciences (NCATS).
Rows were chosen to be rich in hits. Some 3.4% of all compounds tested hit in one or more screens of this group.
HTT ATP protect: protects HTT-Q103 PC12 cells, measured by ATP; PC12 HTT-Q103 induced, cytoprotection, ATP luminescence, 40 h; Potency, µM (series often up to 56.4 µM), actives largely listed as activators; 0.14% of 230,000 active; AID 1471; note: nearly all actives have a fitted effect of over 45% in size
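Quantitative HTS on tebufenozide-induced (100 nM) PC12 cells expressing HTTQ103 exon 1–GFP; compounds tested as a concentration series; survival measured via cellular ATP.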
IMPase Li cell: cell-permeable IMPase inhibitors with lithium potentiation. CHO-M1 cells, IP1 TR-FRET (IP-One), carbachol + lithium. Potency, µM (titrated, usually from 59.4 µM), actives largely listed as inhibitors. 0.35% of 210,000 active;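 note: IP1 builds up when IMPase is blocked and the TR-FRET signal falls; nearly all actives have a fitted effect of over 50% in size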
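CHO cells stably expressing M1 receptor (2000/well) were cultured 16–30 h, then exposed to compounds with a small lithium addition for 30 min at 37C. IP1 was measured by TR-FRET competition; AC50 from Hill fits.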
NPSR antagonist: blocks cAMP signaling of the human neuropeptide S receptor | Q6W5P4 | 1% of 220,000 active | Potency, µM (highest dose often 38.3 µM), most hits filed as inhibitors | CHO-NPSR cells, cAMP TR-FRET, antagonist mode; note: nearly all actives have a fitted effect of over 50% in size
Target sequence (Q6W5P4 whole entry, looked up): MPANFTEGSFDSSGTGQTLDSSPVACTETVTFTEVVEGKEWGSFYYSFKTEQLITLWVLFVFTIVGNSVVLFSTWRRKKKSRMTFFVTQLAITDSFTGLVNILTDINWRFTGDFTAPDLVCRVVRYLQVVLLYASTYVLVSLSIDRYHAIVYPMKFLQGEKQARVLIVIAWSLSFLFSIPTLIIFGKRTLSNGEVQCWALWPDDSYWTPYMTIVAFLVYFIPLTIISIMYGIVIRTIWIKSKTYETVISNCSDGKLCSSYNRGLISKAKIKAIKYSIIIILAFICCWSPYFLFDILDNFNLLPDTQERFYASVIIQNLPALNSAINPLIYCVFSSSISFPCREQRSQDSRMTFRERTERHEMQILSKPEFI
HTT aggregate: inhibitors of mutant huntingtin aggregate formation in PC12 cells | 1.1% of 220,000 active | Potency, µM (doses to about 46.1 µM), usual class: inhibitors | AID 1688 | PC12 HttQ103-GFP aggregates, Acumen cytometry, 40 h; note: nearly all actives have a fitted effect of over 60% in size
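Quantitative HTS on tebufenozide-induced (100 nM) PC12 cells stably expressing polyQ103 Huntingtin exon 1–GFP. Reduction of bright GFP aggregates, detected by laser scanning cytometry after lysis, identified actives across the titration.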
PNC assembly inh: perinucleolar compartment assembly inhibition. PC3M PTB-GFP, PNC prevalence imaging, 16 h; active compounds read low. activity change (PNC), negative = inhibition, % at 10 µM. 3.1% of 140,000 active. AID 2417;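 active = readout at or below -70, meaning at least 70% loss of cells showing the perinucleolar compartment, a nuclear body marking cancer cells; inconclusive = readout between -30 and a set limit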
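Read-out is percentage of cells bearing a perinucleolar compartment, from automated 20x imaging of fixed, Hoechst-stained PC3M PTB-GFP cells. Cells were seeded 4 h, then exposed 16 h to compound (23 nl of library stock) in duplicate plates.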
IMPase inh: membrane-permeable compound that blocks inositol monophosphatase; P97697; CHO-M1 cells, IP1 accumulation, HTRF TR-FRET ratio; inhibition (IP1 accumulation), % at 46.1 µM; 120,000 tested, under 10 active; AID 901; active = well fitted curve in the direction sought with a large enough effect in the signal ratio, not every such curve was filed as active; inconclusive = small, poorly fitted or top-dose-only effect, or a change in a side signal; inactive = no such curve, though single readings can be large or run the other way; the % refers to the signal ratio;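 note: cells stimulated with carbachol in lithium chloride buffer; higher means more IMPase inhibition seen as more IP1 and lower FRET ratio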
Target sequence (P97697 whole entry, looked up): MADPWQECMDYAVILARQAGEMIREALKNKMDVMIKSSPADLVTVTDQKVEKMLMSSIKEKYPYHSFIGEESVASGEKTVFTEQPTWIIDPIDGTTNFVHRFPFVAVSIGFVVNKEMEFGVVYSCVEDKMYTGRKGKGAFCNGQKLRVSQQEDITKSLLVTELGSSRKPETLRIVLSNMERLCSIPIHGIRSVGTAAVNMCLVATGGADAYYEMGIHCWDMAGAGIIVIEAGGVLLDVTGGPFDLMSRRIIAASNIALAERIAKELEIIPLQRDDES
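Seeded CHO-M1 cells were dosed with compound at up to 46 uM, stimulated with carbachol for 30 min, then lysed in IP-One detection reagents. Higher IP1 lowers the TR-FRET signal.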
Numbers stand for hits; [ ] = dose if it differs, or a comment. Unless noted, calls come from the whole dose curve; as a rule, active = well fitted curve in the direction sought with a large enough effect; inconclusive = small, poorly fitted or top-dose-only effect, or another doubt; inactive = no such curve, though single readings can be large; an effect the other way counts as inactive or inconclusive.

How did CN(C)C(=O)c1ccc(NC(=O)c2cncc(Br)c2)cc1 do in these assays?
HTT ATP protect: inactive[10 µM]; IMPase Li cell: inactive; NPSR antagonist: inactive; HTT aggregate: 16µM; PNC assembly inh: -100; IMPase inh: inactive

How did Cc1ccc(NC(=O)CN2C(=O)NC3(CCC(C)CC3)C2=O)c(Cl)c1 (stereo not drawn) do in these assays?
HTT ATP protect: inactive; IMPase Li cell: inactive; NPSR antagonist: inactive; HTT aggregate: inactive; PNC assembly inh: -126.9; IMPase inh: inactive

Results for CC(C)[C@@H](CC(=O)N[C@@H]1CCCC[C@H]1C(=O)N[C@H](CC(=O)N[C@@H](CCC(=O)O)CC(=O)O)Cc1c[nH]c2ccccc12)NC(=O)C[C@H](Cc1c[nH]c2ccccc12)NC(=O)[C@@H]1CCCC[C@H]1N ?
HTT ATP protect: inactive[1.9 µM]; IMPase Li cell: inactive

Results for COc1ccc(Cc2nnc(N/N=C/c3ccc(O)cc3)[nH]c2=O)cc1OC ?
HTT ATP protect: inactive[10 µM]; IMPase Li cell: inactive; NPSR antagonist: inactive; HTT aggregate: 1.12µM; PNC assembly inh: inconclusive; IMPase inh: inactive

How did COc1ccc(-n2c(SCC(=O)N/N=C(\C)c3cccnc3)nc3ccccc3c2=O)cc1 do in these assays?
HTT ATP protect: inactive[10 µM]; NPSR antagonist: inactive; HTT aggregate: inactive[9.22 µM]

What do the screens show for `O=C(N/N=C/c1ccc(Cl)cc1)c1sccc1OCc1ccc(F)cc1`?
HTT ATP protect: inactive[10 µM]; IMPase Li cell: inactive; NPSR antagonist: inactive; HTT aggregate: inactive; PNC assembly inh: -119; IMPase inh: inactive

How did COc1cccc(N2CCN(c3ncnc4c3[nH]c3ccccc34)CC2C)c1 (stereo not drawn) do in these assays?
HTT ATP protect: inactive[10 µM]; IMPase Li cell: inactive; NPSR antagonist: 10µM; HTT aggregate: 11µM; PNC assembly inh: inconclusive; IMPase inh: inactive

How did CCCCC/C=C/C=C1/C(=O)C=C[C@@H]1C/C=C\CCCC(=O)O do in these assays?
HTT ATP protect: inconclusive; IMPase Li cell: inactive

Results for CC(=O)Nc1cccc(N)c1 ?
HTT ATP protect: inactive; IMPase Li cell: inactive

How did Cc1cc(Br)c2nc3c(c(C(=O)O)c2c1)CCCCC3 do in these assays?
HTT ATP protect: inconclusive; NPSR antagonist: 1µM; HTT aggregate: inconclusive; PNC assembly inh: inconclusive; IMPase inh: inconclusive

What do the screens show for `O=C(CCCC(=O)NCC1CCCO1)NCC1CCCO1` (stereo not drawn)?
HTT ATP protect: inactive; IMPase Li cell: inactive; NPSR antagonist: inactive; HTT aggregate: inactive; PNC assembly inh: inactive; IMPase inh: inactive

Results for Cc1oc(=O)c(NC(=O)c2cccc(Cl)c2)cc1C(=O)c1ccccc1 ?
HTT ATP protect: inactive; IMPase Li cell: inactive; NPSR antagonist: 7.9µM; HTT aggregate: inactive; PNC assembly inh: inactive; IMPase inh: inactive

How did CCOc1nc2cccc(C(=O)O)c2n1Cc1ccc(-c2ccccc2-c2nn[nH]n2)cc1 do in these assays?
HTT ATP protect: inactive; HTT aggregate: inactive

Results for CO/N=C1/c2cc(OC)ccc2O[C@@H](c2cccc(OC)c2)[C@H]1O ?
HTT ATP protect: inactive[10 µM]

Results for FC(F)(F)c1ccc(Cl)c(N/N=C/c2ccc(N3CCOCC3)s2)c1 ?
HTT ATP protect: inactive[10 µM]; IMPase Li cell: inactive; NPSR antagonist: inactive; HTT aggregate: inactive; PNC assembly inh: inactive

Results for O=C1CCCC2[C@@H]3CCC[N@+]4([O-])CCC[C@H](CN12)C34 (stereo partly drawn) ?
HTT ATP protect: inactive; IMPase Li cell: inactive

What do the screens show for `COc1ccc(C(=O)c2c(C)oc3ccc(O)c(CN4CCOCC4)c23)cc1`?
HTT ATP protect: inactive; IMPase Li cell: inactive; NPSR antagonist: inactive; HTT aggregate: inactive; PNC assembly inh: inconclusive; IMPase inh: inactive

Results for O=C(CN1C(=O)C(=O)N(Cc2ccccc2)C1=O)Nc1ccc(F)c(Cl)c1 ?
HTT ATP protect: inactive; IMPase Li cell: inactive; NPSR antagonist: inactive; HTT aggregate: inactive

Results for COC(=O)C1=COC(C)C2CN3CCc4c([nH]c5ccccc45)C3CC12 (stereo not drawn) ?
HTT ATP protect: inactive; NPSR antagonist: inactive; HTT aggregate: 11µM; PNC assembly inh: inactive; IMPase inh: inactive

Results for O=C(NNC(=S)NC1CCCCC1)c1ccccc1O ?
HTT ATP protect: inactive; IMPase Li cell: inactive; NPSR antagonist: inactive; HTT aggregate: 10µM

How did Cc1sc(NC(=O)C2C3C=CC(C3)C2C(=O)O)c(C(N)=O)c1-c1ccc(C(C)C)cc1 (stereo not drawn) do in these assays?
IMPase Li cell: inactive; NPSR antagonist: inactive; HTT aggregate: inactive; PNC assembly inh: inactive

How did COC(=O)CCCOc1ccc(Cl)cc1Cl do in these assays?
IMPase Li cell: inactive

Results for COc1ccc(/C=C2\SC(=NCc3ccccc3)NC2=O)cc1 ?
HTT ATP protect: inactive[10 µM]; IMPase Li cell: inactive; NPSR antagonist: inactive; HTT aggregate: inactive; PNC assembly inh: inactive; IMPase inh: inactive

Results for CCc1cccc(CC)c1-n1c(SCC(=O)c2c(N)n(C)c(=O)n(C)c2=O)nnc1-c1cccnc1 ?
HTT ATP protect: inactive[10 µM]; IMPase Li cell: inconclusive; NPSR antagonist: inactive; HTT aggregate: inactive; PNC assembly inh: -134

How did CCOCCCn1c(=N)c(C(=O)NC2CCCCC2)cc2c(=O)n3ccccc3nc21 do in these assays?
IMPase inh: inactive

What do the screens show for `COc1ccc(Nc2nc3ccccc3nc2NS(=O)(=O)c2cccs2)cc1`?
HTT ATP protect: inactive; IMPase Li cell: inactive; NPSR antagonist: inactive; HTT aggregate: 22µM; PNC assembly inh: inconclusive; IMPase inh: inactive

What do the screens show for `Cc1cc(C)n2cnnc2n1`?
HTT ATP protect: inactive[10 µM]; NPSR antagonist: inactive; HTT aggregate: inactive[9.22 µM]

Results for CC(C)c1cc(NC(=O)CSc2nnc(-c3ccccc3F)n2C)on1 ?
HTT ATP protect: inactive[0.074 µM]; IMPase Li cell: inactive; NPSR antagonist: inactive; HTT aggregate: inactive; PNC assembly inh: -100; IMPase inh: inactive

What do the screens show for `Cc1cccc(CSC(Nc2ccc(F)cc2)=C(C#N)C#N)c1`?
HTT ATP protect: inactive[10 µM]; IMPase Li cell: inactive; NPSR antagonist: inactive; HTT aggregate: 4.5µM; PNC assembly inh: inconclusive

What do the screens show for `Fc1ccc(Nc2ncncc2-c2ccccc2C(F)(F)F)cc1`?
HTT ATP protect: inactive; IMPase Li cell: inactive

How did Cc1ccc2oc(-c3ccccc3)c(O)c(=O)c2c1 do in these assays?
HTT ATP protect: inactive[1.9 µM]; IMPase Li cell: inactive; IMPase inh: inactive

What do the screens show for `O=[n+]1ccn([O-])c2ccccc21`?
HTT ATP protect: inactive; HTT aggregate: inactive
